According to PubChem BioAssay (Tox21):
Several values for one entry are separate records, joined by “and”; a condition that tells them apart may be missing. Equal entries are not always repeated. Inconclusive results are not listed. Where a call stands in place of a potency, no number is given. A structure can be active in one record and inactive in another. Activity calls are given as the source filed them. Unless noted, calls follow the shape of the dose curve; as a rule, active = well fitted curve in the direction sought with a large enough effect in the repeat runs; inconclusive = weak or mixed curves; inactive = no such curve, though single readings can be large; an effect the other way counts as inactive or inconclusive.

Experiments:
[1] = qHTS assay to identify small molecule antagonists of the estrogen related receptor (ERR) signaling pathway from Tox21 library - cell viability counter screen (AID 1224834); also: nearly all actives have a fitted effect of over 30% in size; also: potency is read from the fitted curve at half-maximal effect
In short: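 After 17.5 h of compound exposure at 37 C, ERR cells are incubated with CellTiter-Fluor for 30 min and fluorescence intensity serves as the viability measure.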

[2] = target: Luciferin 4-monooxygenase (Photinus pyralis) (UniProt P08659); assay: qHTS assay to identify small molecule inhibitors of firefly luciferase (AID 1224835); also: nearly all actives have a fitted effect of over 25% in size; also: potency is read from the fitted curve at half-maximal effect
Sequence of Luciferin 4-monooxygenase (Photinus pyralis) (P08659 whole entry, looked up): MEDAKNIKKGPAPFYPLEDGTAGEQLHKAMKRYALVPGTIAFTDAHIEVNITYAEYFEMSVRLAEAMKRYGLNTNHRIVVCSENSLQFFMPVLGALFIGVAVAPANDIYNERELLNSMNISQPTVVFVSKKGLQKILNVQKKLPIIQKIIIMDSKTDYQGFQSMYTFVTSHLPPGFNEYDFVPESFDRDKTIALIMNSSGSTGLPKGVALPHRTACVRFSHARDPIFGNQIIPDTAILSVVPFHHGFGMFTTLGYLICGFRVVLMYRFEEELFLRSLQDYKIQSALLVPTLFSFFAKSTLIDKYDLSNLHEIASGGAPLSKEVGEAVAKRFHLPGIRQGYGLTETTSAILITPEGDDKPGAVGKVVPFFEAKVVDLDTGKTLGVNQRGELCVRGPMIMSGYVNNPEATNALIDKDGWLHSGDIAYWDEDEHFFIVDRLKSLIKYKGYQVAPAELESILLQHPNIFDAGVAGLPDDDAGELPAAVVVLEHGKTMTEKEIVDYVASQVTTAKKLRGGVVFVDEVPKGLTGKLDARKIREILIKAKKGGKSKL
In short: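 Biochemical qHTS: compounds run as interplate titrations against purified firefly enzyme, with D-luciferin and ATP each at its KM concentration. Light output recorded by CCD imaging.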

[3] = qHTS assay to identify small molecule agonists of the constitutive androstane receptor (CAR) signaling pathway - cell viability counter screen (AID 1224836); also: nearly all actives have a fitted effect of over 45% in size
In short: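 Viability read-out: CellTiter-Fluor fluorescence after 23 h compound exposure at 37 C/5% CO2 in double-stable HepG2-CYP2B6-hCAR cells, with PK11195 present at 0.75 uM final; compounds tested in 15-point titration.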

[4] = qHTS assay to identify small molecule antagonists of the constitutive androstane receptor (CAR) signaling pathway - cell viability counter screen (AID 1224837); also: nearly all actives have a fitted effect of over 45% in size
In short: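 Counter screen run in HepG2-CYP2B6-hCAR cells: 4 hr settle, compound titration (15 concentrations) with 50 nM CITCO, 23 hr at 37 C/5% CO2, CellTiter-Fluor fluorescence.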

[5] = target: Nuclear receptor subfamily 1 group I member 3 (Homo sapiens) (UniProt Q14994); assay: qHTS assay to identify small molecule antagonists of the constitutive androstane receptor (CAR) signaling pathway (AID 1224838);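 also: HepG2 cells stably expressing hCAR with CYP2B6 luciferase reporter stimulated by CITCO; nearly all actives have a fitted effect of over 40% in size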
Sequence of Nuclear receptor subfamily 1 group I member 3 (Homo sapiens) (Q14994 whole entry, looked up): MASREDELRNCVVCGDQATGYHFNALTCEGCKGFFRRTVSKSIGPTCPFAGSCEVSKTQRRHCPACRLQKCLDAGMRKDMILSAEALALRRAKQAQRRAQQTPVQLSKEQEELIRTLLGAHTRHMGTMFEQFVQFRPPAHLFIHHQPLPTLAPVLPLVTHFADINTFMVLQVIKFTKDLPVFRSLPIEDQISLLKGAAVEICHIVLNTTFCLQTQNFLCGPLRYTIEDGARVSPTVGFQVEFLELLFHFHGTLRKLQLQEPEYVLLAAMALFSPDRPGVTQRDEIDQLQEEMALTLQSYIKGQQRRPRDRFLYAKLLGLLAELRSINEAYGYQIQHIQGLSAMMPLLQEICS
In short: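 Cell line: HepG2 double-stable for hCAR and CYP2B6-2.2kb reporter. Agonist: CITCO, 50 nM final. Compounds: 15 concentrations, 24 h, 37 C. Detection: ONE-Glo luminescence.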

[6] = target: Nuclear receptor subfamily 1 group I member 3 (Homo sapiens) (UniProt Q14994); assay: qHTS assay to identify small molecule agonists of the constitutive androstane receptor (CAR) signaling pathway (AID 1224839); also: nearly all actives have a fitted effect of over 15% in size; also: potency is read from the fitted curve at half-maximal effect;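 as to activation: HepG2 cells stably carrying human CAR and a CYP2B6 luciferase reporter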
In short: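 Luminescence read-out (ONE-Glo, 30 min, room temperature) from double-stable HepG2-CYP2B6-hCAR cells exposed 24 h to 15-point compound series in presence of 0.75 uM PK11195 final.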

[7] = qHTS assay to identify small molecule antagonists of the estrogen related receptor signaling pathway with the pleiotropic PPARgamma coactivator (PGC) from Tox21 10K library (AID 1224841; call rule not given here; also: actives are mostly falling curves and most rising ones were filed inactive; nearly all actives have a fitted effect of over 50% in size)
In short: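 qHTS antagonist format: PGC/ERR cells, 2k/well, compound in DMSO by pin transfer after 6 h attachment, 18 h treatment at 37 C, One-Glo luminescence read at 30 min.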

[8] = qHTS assay to identify small molecule agonists of the estrogen related receptor signaling pathway with the pleiotropic PPARgamma coactivator (PGC) from Tox21 10K library (AID 1224842); also: nearly all actives have a fitted effect of over 15% in size
In short: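 PGC/ERR reporter cell line, 2,000 cells per well, incubated 6 h at 37 C before 23 nL compound in DMSO was added. After 18 h at 37 C, One-Glo luminescence read following 30 min at room temperature.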

[9] = target: Thyrotropin receptor (Homo sapiens) (UniProt P16473); assay: qHTS assay to identify small molecule agonists of the thyroid stimulating hormone receptor (TSHR) signaling pathway (AID 1224843; calls by dose curve; also: nearly all actives have a fitted effect of over 45% in size; also: potency is read from the fitted curve at half-maximal effect)
Sequence of Thyrotropin receptor (Homo sapiens) (P16473 whole entry, looked up): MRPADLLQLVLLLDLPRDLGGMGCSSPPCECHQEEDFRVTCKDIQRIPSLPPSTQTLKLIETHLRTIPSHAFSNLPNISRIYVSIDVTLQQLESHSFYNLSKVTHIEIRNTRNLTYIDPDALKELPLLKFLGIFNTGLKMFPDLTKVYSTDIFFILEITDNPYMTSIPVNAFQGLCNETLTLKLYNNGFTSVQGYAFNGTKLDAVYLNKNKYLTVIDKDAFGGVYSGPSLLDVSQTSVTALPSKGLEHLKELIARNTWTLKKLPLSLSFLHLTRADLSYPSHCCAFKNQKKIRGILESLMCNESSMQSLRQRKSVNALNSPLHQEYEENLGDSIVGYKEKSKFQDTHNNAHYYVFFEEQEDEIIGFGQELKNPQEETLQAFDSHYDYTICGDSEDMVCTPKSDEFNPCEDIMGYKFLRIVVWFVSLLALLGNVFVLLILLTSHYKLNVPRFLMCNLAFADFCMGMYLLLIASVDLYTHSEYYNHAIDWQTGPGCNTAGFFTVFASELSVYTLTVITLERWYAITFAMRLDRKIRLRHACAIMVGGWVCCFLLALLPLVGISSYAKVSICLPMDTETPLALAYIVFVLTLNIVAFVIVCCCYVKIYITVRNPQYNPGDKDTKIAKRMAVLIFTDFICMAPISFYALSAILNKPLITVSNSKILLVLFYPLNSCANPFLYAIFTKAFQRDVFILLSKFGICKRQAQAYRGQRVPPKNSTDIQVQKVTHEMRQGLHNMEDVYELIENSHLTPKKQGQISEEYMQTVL
In short: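 TSHR-HEK293 cells in agonist mode, 30 min room-temperature step, then cAMP measured by competitive HTRF (cAMP-d2 with anti-cAMP cryptate) after 1 h at room temperature. Tested at 15 concentrations in triplicate.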

[10] = qHTS assay to identify small molecule agonists of the hypoxia (HIF-1) signaling pathway - cell viability counter screen (AID 1224844; calls by dose curve; also: nearly all actives have a fitted effect of over 50% in size)
In short: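 Cells (HRE-bla ME-180, 2,000 per well) sat 5 hrs at 37C, got compound for 17 hrs, were read for CCF4-AM FRET, and were finally lysed with CellTiter-Glo for a 30 min room-temperature luminescence read.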

[11] = qHTS assay to identify small molecule agonists of H2AX (AID 1224845; active = well fitted activation curve with a large enough effect in the signal ratio in the repeat runs, not every such curve was filed as active; the % refers to the signal ratio)
In short: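 Wild-type CHO-K1 cells, plated overnight, exposed 3hr at 37C to 15 concentrations (0.76% DMSO final). Lysed, then HTRF anti-pH2AX (S139) cryptate and anti-H2AX-d2 antibodies, 24 hr room temperature; 665/620 nm emission read.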

[12] = qHTS assay to identify small molecule agonists of the hypoxia (HIF-1) signaling pathway (AID 1224846; active = well fitted activation curve with a large enough effect in the signal ratio in the repeat runs, not every such curve was filed as active; the % refers to the signal ratio)
In short: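 A low-serum medium (0.5% dialyzed FBS) holding 2,000 HRE-bla ME-180 cells per well is preincubated for 5 hrs, dosed with compounds by pintool, and kept a further 17 hrs at 37C, 5% CO2 before CCF4-AM FRET detection of beta-lactamase.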

[13] = qHTS assay to identify small molecule agonists of H2AX - cell viability counter screen (AID 1224847; calls by dose curve; also: top concentration of the series differs between compounds; nearly all actives have a fitted effect of over 30% in size)
In short: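 CHO-K1 wt, 1000 cells/well, o/n 37C; cpds 15 conc, 3 h 37C, 0.76% DMSO; CellTiter-Glo, 30 min RT, luminescence.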

[14] = qHTS assay to identify small molecule antagonists of the estrogen related receptor (ERR) signaling pathway from Tox21 library (AID 1224848); also: nearly all actives have a fitted effect of over 50% in size
In short: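 ERR reporter cell line (from NTP) seeded 2,000 cells/well, rested 6 h at 37 C/5% CO2, then pin-dosed with compounds in DMSO. After 18 h at 37 C, ONE-Glo added; luminescence read after 30 min at room temperature.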

[15] = qHTS RealTime-Glo MT Cell Viability Assay in HepG2 cells - 24 hour (AID 1224867); also: nearly all actives have a fitted effect of over 50% in size
In short: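 Tox21 10K library screened in qHTS format on HepG2 cells carrying RealTime-Glo reagents. Compounds were added after a 5 h preincubation, and the luminescent signal from continuous culture was measured repeatedly during 40 h treatment.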

[16] = qHTS RealTime-Glo MT Cell Viability Assay in HEK293 cells - 32 hour (AID 1224868); also: nearly all actives have a fitted effect of over 50% in size; also: potency is read from the fitted curve at half-maximal effect
In short: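 Luminescence generated by NanoLuc from substrate produced by living HEK293 cells served as the viability signal. Each value reflects the reading at its stated time point during continuous 40 h compound exposure at 37 C.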

[17] = A CellTox Green Cytotoxicity Assay to monitor cytotoxicity in HEK293 cells - 0 hour (AID 1224869); also: nearly all actives have a fitted effect of over 50% in size
In short: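 Fluorescence intensity, read at 0, 8, 16, 24, 32 and 40 h of compound treatment, reflected dye binding to DNA of dead HEK293 cells; compounds (23 nL, DMSO) were added 5 h after plating cells with reagent.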

[18] = qHTS assay to identify small molecule agonists of the estrogen related receptor (ERR) signaling pathway from Tox21 library (AID 1224849; calls by dose curve; also: nearly all actives have a fitted effect of over 15% in size); conditions: ERR reporter cell line, ONE-Glo luciferase, 18 h; at 92.4 µM (top of the series)
In short: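 Screening used an NTP-provided ERR luciferase cell line. Compounds in DMSO were added 6 h after seeding and left 18 h at 37 C before a 30 min ONE-Glo step and luminescence reading.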

SMILES | Potency [1] | Potency [2] | Potency [3] | Potency [4] | Potency [5] | Potency [6] | Potency [7] | Potency [8] | Potency [9] | Potency [10] | Potency [11] | outcome [12] | Potency [13] | Potency [14] | outcome [15] | Potency [16] | Potency [17] | activity change, positive = activation [18]
C=C(C)OC(C)=O | inactive | inactive | inactive | inactive | inactive | inactive | inactive | inactive | inactive | inactive | inactive | inactive | inactive | inactive | inactive | inactive | inactive | –
NCCNc1cccc2ccccc12 | 68.5 µM (active) and inactive | inactive | inactive | inactive | inactive | inactive | – | – | – | inactive | inactive | inactive | inactive | – | inactive | 54.9 µM (active) and 53.6 µM (active) and inactive | inactive | –
O=c1c(-c2ccc(O)cc2)coc2cc(O)cc(O)c12 | inactive | 13.9 µM (active) and 11.2 µM (active) and 9.77 µM (active) | inactive | inactive | inactive | 15.1 µM (active) and 9.69 µM (active) and 13.3 µM (active) | – | – | inactive | inactive | – | inactive | inactive | – | inactive | 24.5 µM (active) | inactive | –
NC(=O)OCC(COC(N)=O)c1ccccc1 | inactive | inactive | inactive | inactive | inactive | inactive | – | – | inactive | inactive | inactive | – | inactive | – | inactive | inactive | inactive | –
COCCOCCOC | inactive | inactive | inactive | inactive | inactive | inactive | – | – | inactive | inactive | inactive | inactive | inactive | – | inactive | inactive | inactive | –
COc1ccc(C(=O)c2ccccc2)c(O)c1 | inactive | 31.2 µM (active) and 35.6 µM (active) and 30.9 µM (active) | inactive | inactive | inactive | 47.8 µM (active) and 48.6 µM (active) | – | – | inactive | inactive | inactive | inactive | inactive | – | inactive | inactive and 9.77 µM (active) | inactive | –
CC(=O)OC/C=C(C)/C=C/C=C(C)/C=C/C1=C(C)CCCC1(C)C | inactive | inactive | inactive | inactive | inactive | inactive | – | – | inactive | inactive | inactive | inactive | inactive | – | inactive | inactive | inactive | –
O=C(O)CN(CC(=O)O)CC(=O)O | inactive | inactive | inactive | inactive | inactive | inactive | inactive | inactive | inactive | inactive | inactive | inactive | inactive | inactive | inactive | inactive | inactive | 0.123% (inactive) and 2.89% (inactive)
Cc1cccc(C)c1O | inactive | inactive | inactive | inactive | inactive | inactive | inactive | inactive | – | inactive | inactive | inactive | inactive | inactive | inactive | inactive | inactive | –
CC(C)(C)CC(C)(C)c1ccc(O)c(-n2nc3ccccc3n2)c1 | inactive | inactive | inactive | inactive | inactive | 27.7 µM (active) and inactive | – | – | 27.7 µM (active) and 15.4 µM (active) | inactive | inactive | inactive | inactive | – | inactive | 49.7 µM (active) and inactive | inactive | –
Cc1c(N(C)C)c(=O)n(-c2ccccc2)n1C | inactive | inactive | inactive | inactive | inactive | inactive | – | – | inactive | inactive | inactive | – | inactive | – | inactive | inactive | inactive | –
CC(C)CC(C)CC(O)CC(C)C (configuration not stated) | inactive | inactive | inactive | inactive | inactive | inactive | inactive | inactive | – | inactive | inactive | inactive | inactive | inactive | inactive | inactive | inactive | 3.18% (inactive) and 4.59% (inactive)
C[C@]12C[C@H](O)[C@H]3[C@@H](CCC4=CC(=O)CC[C@@]43C)[C@@H]1CC[C@@H]2C(=O)CO | inactive | inactive | inactive | inactive | inactive | inactive | – | – | 12.2 µM (active) and inactive | inactive | inactive | inactive | inactive | – | inactive | inactive | inactive | –
CC(O)COc1ccccc1 (configuration not stated) | inactive | inactive | inactive | inactive | inactive | inactive | – | – | inactive | inactive | inactive | inactive | inactive | – | inactive | inactive | inactive | –
CCCCCCCC(=O)OCC(O)CO (configuration not stated) | inactive | inactive | inactive | inactive | inactive | inactive | inactive | inactive | inactive | inactive | inactive | inactive | inactive | inactive | inactive | inactive | inactive | –
C=C(C)C(N)=O | inactive | inactive | inactive | inactive | inactive | inactive | inactive | inactive | inactive | inactive | inactive | inactive | inactive | inactive | inactive | inactive | inactive | –
CCCCOC(=O)CCCCCCCCC(=O)OCCCC | inactive | inactive | inactive | inactive | inactive | inactive | – | – | inactive | inactive | inactive | inactive | inactive | – | inactive | inactive | inactive | –
